This is one part of the list. How many sequences the whole screen found active is unknown.
B1: HC1741 (peptide)
chain: CAMEECSNHLAGNASASA
B2: HC622 (peptide)
chain: CAALARKMIGAGNASASA
B3: FS-1 (peptide)
chain: CAACARKFRDAGNASASA
B4: FS-1303 (peptide)
chain: CAALIRKLRDAGNASASA
B5: FS-1183 (peptide)
chain: CAALARSHRDAGNASASA
B6: HC2446 (peptide)
chain: CAEMEVPCHRAGNASASA
B7: FS-782 (peptide)
chain: CAGKARARRTAGNASASA
B8: HC925 (peptide)
chain: CAELTPAETTAGNASASA
B9: FS-1111 (peptide)
chain: CAAPTRARRTAGNASASA
B10: HC968 (peptide)
chain: CAKPTLHGPTAGNASASA
B11: HC786 (peptide)
chain: CAVLVLNPSVAGNASASA
B12: HC159 (peptide)
chain: CAEVVTQTWVAGNASASA
B13: HC16 (peptide)
chain: CAMEETSQHLAGNASASA

Molecular target: furin, P09958
Test: furin cleavage Z-score vs untreated control; higher = more cleavage, active = 3.5 or more, inactive = 1 or less, 8 variable residues between constant flanks
Outline: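 The cleavage Z-score is the log read count relative to furin-free reactions, lowess-adjusted and scaled by median absolute deviation. Counts came from sequencing DNA released from bead-bound 8-mer peptide–cDNA fusions after digestion with purified furin for 7.5, 15 or 30 min.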
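Further: purified furin at 1:10 enzyme:substrate in 50 mM HEPES pH 7.5.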

Chain of furin, P09958 (P09958 whole entry): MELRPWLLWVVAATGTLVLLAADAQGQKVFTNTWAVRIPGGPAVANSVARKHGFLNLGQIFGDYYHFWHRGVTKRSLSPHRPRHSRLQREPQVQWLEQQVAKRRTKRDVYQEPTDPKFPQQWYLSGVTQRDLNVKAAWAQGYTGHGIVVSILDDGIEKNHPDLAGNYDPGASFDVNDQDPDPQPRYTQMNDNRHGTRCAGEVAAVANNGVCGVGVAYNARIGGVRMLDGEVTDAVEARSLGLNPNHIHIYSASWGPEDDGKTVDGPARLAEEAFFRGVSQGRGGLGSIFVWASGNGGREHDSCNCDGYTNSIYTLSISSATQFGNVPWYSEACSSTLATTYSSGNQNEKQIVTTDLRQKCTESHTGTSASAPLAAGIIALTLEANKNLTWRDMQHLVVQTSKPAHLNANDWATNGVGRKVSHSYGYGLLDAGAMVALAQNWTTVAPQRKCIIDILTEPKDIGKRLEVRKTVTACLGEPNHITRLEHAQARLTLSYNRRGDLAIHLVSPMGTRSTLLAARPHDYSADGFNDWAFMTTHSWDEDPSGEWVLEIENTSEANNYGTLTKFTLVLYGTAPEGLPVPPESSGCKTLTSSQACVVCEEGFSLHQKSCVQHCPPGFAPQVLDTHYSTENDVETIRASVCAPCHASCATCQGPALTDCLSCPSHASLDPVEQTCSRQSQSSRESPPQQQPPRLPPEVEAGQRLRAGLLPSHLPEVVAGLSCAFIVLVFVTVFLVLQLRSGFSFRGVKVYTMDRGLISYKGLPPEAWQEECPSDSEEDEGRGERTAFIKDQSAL

Row | Sequence | furin cleavage Z-score (7.5 min) | furin cleavage Z-score (15 min) | furin cleavage Z-score (30 min)
1 | B1 | -0.217 (inactive) | 1.15 | 0.956 (inactive)
2 | B2 | -0.391 (inactive) | -0.298 (inactive) | -0.269 (inactive)
3 | B3 | 0.95 (inactive) | -0.474 (inactive) | -0.446 (inactive)
4 | B4 | 10.1 (active) | 10.2 (active) | 7.71 (active)
5 | B5 | 3.5 (active) | 2.5 | 3.98 (active)
6 | B6 | 1.88 | 3.24 | 0.262 (inactive)
7 | B7 | 7.77 (active) | 7.95 (active) | 6.06 (active)
8 | B8 | -0.725 (inactive) | 0.302 (inactive) | -0.347 (inactive)
9 | B9 | 9.32 (active) | 8.24 (active) | 6.87 (active)
10 | B10 | 0.718 (inactive) | 0.412 (inactive) | -0.00703 (inactive)
11 | B11 | 1.78 | -1.12 (inactive) | 0.0915 (inactive)
12 | B12 | -0.939 (inactive) | 1.5 | 1.45
13 | B13 | 0.191 (inactive) | 1.87 | 1.08
